The values that follow come from PubChem BioAssay (NCATS).

Molecules are shown by their SMILES. “And” between values parts separate entries of the source, which are not always exact repeats. Identical values can stand only once. Results filed as inconclusive are left out. The source made the active and inactive calls. Unless noted, the call rests on the fitted dose curve; in most records, active means well fitted curve in the direction sought with a large enough effect; inconclusive means small, poorly fitted or top-dose-only effect, or another doubt; inactive means no such curve, though single readings can be large; an effect the other way counts as inactive or inconclusive.

A short description of assay [1]: qHTS Assay for Identifying Gametocytocidal Compounds (AID 743244). Further: potency means the concentration at half of the fitted maximal effect.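 On max response: on the % scale 0 is the no-effect control and ±100 the full control effect; actives lower the fluorescent signal which means gametocytes are killed.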 Conditions: P. falciparum 3D7 stage III-V gametocytes, alamarBlue, 72 h; max response: stronger effect = lower value. A digest of the protocol: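 3D7 gametocytes, stages III–V, 20,000/well; cpd 72 h, 37 °C/5% CO2; + alamarBlue 24 h; fluor. Ex 525/Em 598.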
For orientation: In qHTS, concentration-response curves come from the screen itself.

Assay [2] in a line: qHTS assay for measurement of the activity of small molecule inhibitors on Zika virus induced Caspase-3 activity in human iPSC derived neural progenitor cells (hNPCs) (AID 1224857). Further: % of control where 0% means no effect; nearly all actives have a fitted effect of over 65% in size. The procedure, abridged: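 Cells were plated at 350 per well and grown 16 to 20 hours. Compound pretreatment lasted one hour, after which ZIKV (2 FFU/cell) was added for 6 hours. Percent inhibition was normalized between uninfected and infected controls.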

Assay [3] is described as follows: qHTS assay for measurement of the activity of small molecule inhibitors on Zika virus induced Caspase-3 activity in human astrocytoma cells (AID 1224859).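 Further: plate controls were ZIKV-infected untreated cells for no effect and uninfected cells for full effect.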 A digest of the protocol: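 Percent inhibition of virus-induced caspase-3/7 signal is calculated against uninfected and ZIKV-infected control cells. Cells are SNB-19, infected at 2 FFU/cell for 6 h after 1 h compound exposure.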

Assay [4] can be described thus: qHTS assay to identify small molecule inhibitors of chordoma cells - UCH-1 (AID 1259355). Further: nearly all actives have a fitted effect of over 55% in size. Further: potency means the concentration at half of the fitted maximal effect. A digest of the protocol: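 A 48hr growth-inhibition format: each drug tested at 15 concentrations together with added auranofin, camptothecin, doxorubicin, rubitecan and topotecan, with cell viability quantified as CellTiter-Glo luminescence.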
The nature of assay [5]: qHTS assay to identify small molecule inhibitors of chordoma cells - UCH-2 (AID 1259356). Further: potency means the concentration at half of the fitted maximal effect.
Assay [6] can be described thus: P-glycoprotein substrates identified in KB-8-5-11 adenocarcinoma cell line, qHTS therapeutic library screen (AID 1346987). Further: nearly all actives have a fitted effect of over 65% in size. Further: potency means the concentration at half of the fitted maximal effect. The procedure, abridged:
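Human cervical adenocarcinoma KB-8-5-11 cells, selected in colchicine to over-express P-gp and assayed without it, were exposed for 72 h to titrated compounds. An ATP-based luminescent viability signal gave AC50.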

Assay [7] can be described thus: NS1 protein of Zika virus - qHTS assay to identify small molecule inhibitors in human HEK 293 cells (AID 1347053). Further: nearly all actives have a fitted effect of over 55% in size. Further: potency means the concentration at half of the fitted maximal effect. The procedure, abridged: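 Read-out is a two-antibody TR-FRET for ZIKV NS1, normalized between uninfected cells and infected cells. Compound added 1 h before MR766 infection at MOI 0.5; human HEK 293 cells incubated 24 h, 37 C.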
Assay [8] is described as follows: qHTS assay for cell viability of HEK293 cells (AID 743288). Further: on the % scale 0 is the no-effect control and ±100 the full control effect; nearly all actives have a fitted effect of over 50% in size. Conditions: ATP luminescence (CellTiter-Glo), 18 h, stronger effect = lower value. The procedure, abridged: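 Readout is luciferase-coupled ATP content (CellTiter-Glo luminescence, 30 min room temperature) as a measure of metabolically competent cells. Parental HEK293 cells were plated 5 h or more before compound addition, then treated 18 h at 37 C.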

Assay [9] in a line: qHTS assay for cell viability of the p53RE-bla HCT-116 cell line (AID 743292). Further: on the % scale 0 is the no-effect control and ±100 the full control effect; nearly all actives have a fitted effect of over 55% in size. The procedure, abridged:
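CellSensor p53RE-bla HCT-116 cells, 4,000/well, preincubated 5 h at 37 C, then exposed to compounds in DMSO for 16 h at 37 C. Viability read as CellTiter-Glo luminescence (intracellular ATP) after 30 min at room temperature.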

A short description of assay [10]: qHTS profiling of the MIPE4 collection as inhibitors of Plasmodium falciparum (3D7) proliferation (AID 743344; call rule not given here;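 further: scaled between DMSO vehicle wells and 0.29 µM artemisinin as full inhibition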). Conditions: P. falciparum 3D7 in erythrocytes, SYBR Green DNA fluorescence, 72 h; at 28.5 µM (top of the series). A digest of the protocol: (§1)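 Parasite DNA was quantified by SYBR Green I fluorescence (ex 485, em 535 nm) after overnight lysis in saponin/Triton buffer at room temperature. Cultures at 0.3% parasitemia and 2.5% hematocrit were first exposed to compound for 72 h at 37 C; signals were normalised to artemisinin (0.29 uM) and vehicle wells.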

The nature of assay [11]: qHTS profiling of the MIPE4 collection as inhibitors of Plasmodium falciparum (DD2) proliferation (AID 743345; call rule not given here). Conditions: P. falciparum Dd2 in erythrocytes, SYBR Green DNA, 72 h; at 28.5 µM (top of the series). A digest of the protocol:
as §1

Assay [12] in a line: qHTS profiling of the MIPE4 collection as inhibitors of Plasmodium falciparum (DD2) proliferation (Rep 2) (AID 743346; call rule not given here). The note with it: P. falciparum Dd2 in erythrocytes, SYBR Green DNA, 72 h; at 28.5 µM (top of the series). A digest of the protocol:
as §1

Assay [13] can be described thus: qHTS profiling of the MIPE4 collection as inhibitors of Plasmodium falciparum (HB3) proliferation (AID 743347; call rule not given here;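 further: plate controls were DMSO vehicle wells for no effect and artemisinin wells for full effect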). Conditions: P. falciparum HB3 in erythrocytes, SYBR Green DNA, 72 h; at 28.5 µM (top of the series). The procedure, abridged:
as §1

Regarding `CCC1NC(=O)c2cc(S(N)(=O)=O)c(Cl)cc2N1` (stereo unspecified), in assay [1], the max response was 5.58% (inactive). The Potency result in assay [2], in assay [4], in [5], in assay [6] and in assay [7] was “inactive” each time. For the same compound, in [3], the call was inactive.

Turning to `C#C[C@]1(O)CC[C@H]2[C@@H]3CCC4=Cc5oncc5C[C@]4(C)[C@H]3CC[C@@]21C`, the figures for the max response in [1] and in [8] were -4.72% (inactive) and -10.7% (inactive), respectively. Further, the compound was called inactive in [9] and in assay [3]. Besides, the Potency entry in [2], in assay [4], in assay [5] and in [7] was “inactive” throughout. For the same compound, in assay [6], the Potency was 4.61 µM (active).

`C[C@@]12C(=O)OC(=O)[C@]1(C)C1CCC2O1`: the max response in assay [1] was -5.31% (inactive). The Potency result in assay [2] is “inactive”. In addition, in assay [3], the compound was called inactive. In addition, the Potency in assay [4] is 0.501 µM (active); in assay [5], 0.698 µM (active); in [6], 3.12 µM (active).

In the case of `Oc1c(Cl)cc(Cl)c(Cl)c1Cc1c(O)c(Cl)cc(Cl)c1Cl`, the max response in assay [1] was 14.7% (inactive). Moreover, the compound was classed as inactive in assay [9] and in assay [3]. For the same compound, the Potency entry in assay [2], in assay [5] and in assay [7] was “inactive” each time. In addition, the figures for the Potency in [4] and in [6] were 25.1 µM (active) and 2.06 µM (active), respectively.

As to `Clc1cccc(C(c2ccc3nc[nH]c3c2)n2ccnc2)c1` (stereo unspecified), the Potency result in [2], in assay [4], in [5] and in assay [7] was “inactive” each time. Besides, in [3], the call was inactive.

In the case of `C=C[C@H]1CN2CC[C@H]1C[C@@H]2[C@@H](O)c1ccnc2ccc(OC)cc12`, in [8], the max response is -3.56% (inactive). Besides, the call in [9] and in [3] was inactive. Besides, the Potency entry in assay [2], in [4], in [5], in assay [6] and in [7] was “inactive” throughout.

Consider `N#C/C(=C1\SCC(c2ccccc2Cl)S1)n1ccnc1` (stereo unspecified), for which the Potency entry in [2], in assay [4], in assay [5] and in [7] was “inactive” throughout. Further, the outcome in assay [3] was inactive.

`CCCCCCCCNC(C)C(O)c1ccc(SC(C)C)cc1` (stereo unspecified): the Potency in assay [1] was 2.51 µM (active); in assay [4], 35.5 µM (active); in assay [6] it was 11.6 µM (active). Moreover, the Potency entry in assay [2] and in assay [5] was “inactive” each time. Moreover, the result in [3] was inactive.

For the compound `c1ccc(-c2nc[nH]c2-c2ccccc2)cc1`, the Potency result in assay [2], in assay [4], in assay [5] and in assay [7] was “inactive” in each case. The compound was called inactive in [3].

Turning to `COc1ccc(C(=O)c2ccccc2O)c(O)c1`, the max response in [1] is 14.9% (inactive). The Potency result in assay [2], in assay [4], in [5] and in assay [7] was “inactive” each time. Moreover, the compound was classed as inactive in assay [3].

On to `CCCCCCCC/C=C\CCCCCCCCN`, for which the max response in assay [8] is -0.943% (inactive). In addition, the compound was called inactive in assay [9] and in assay [3]. The Potency entry in assay [2], in assay [4], in [5], in assay [6] and in assay [7] was “inactive” each time.

For the compound `Cc1ccc2c(Br)cc(Br)c(O)c2n1`, the Potency result in [2], in assay [4], in assay [5] and in assay [7] was “inactive” throughout. In assay [3], the outcome was inactive.

For the compound `CC1(COc2ccc(CC3SC(=O)NC3=O)cc2)CCCCC1` (stereo unspecified), the max response in [8] was -6.86% (inactive). Further, the Potency entry in assay [2], in [4], in [5], in assay [6] and in assay [7] was “inactive” throughout. Moreover, the call in assay [3] was inactive.

With `O=C(NC1CCN(CCc2c[nH]c3ccccc23)CC1)c1ccccc1`, the Potency result in assay [2], in assay [4], in assay [5] and in assay [7] was “inactive” throughout. In addition, in assay [3], the compound was called inactive.

`O=C(O)c1ccc(S(=O)(=O)N(Cl)Cl)cc1`: the values for the max response in [1] and in [8] were -8.91% (inactive) and 0.513% (inactive), respectively. Moreover, the outcome in assay [9] and in [3] was inactive. For the same compound, the Potency entry in assay [2], in assay [4], in [5], in assay [6] and in assay [7] was “inactive” throughout.

As to `CCOC(=O)C(C#N)=C(c1ccccc1)c1ccccc1`, the Potency entry in assay [2], in [4], in [5] and in assay [7] was “inactive” throughout. For the same compound, in [3], the call was inactive.

With `Nc1nc(Cl)nc2c1ncn2[C@@H]1O[C@H](CO)[C@@H](O)[C@@H]1F`, the Potency entry in assay [2], in assay [4] and in [5] was “inactive” in each case. In addition, the compound was classed as inactive in assay [3]. In assay [7], the Potency was 4.47 µM (active).

Consider `O=C(CN1CCN(Cc2ccc3c(c2)OCO3)CC1)N1c2ccccc2Sc2ccccc21`, for which the Potency result in [2], in [4], in assay [5] and in [7] was “inactive” each time. In addition, in assay [3], the compound was called inactive.

Consider `CCOC(=O)Nc1ccc2c(c1)N(C(=O)CCN1CCOCC1)c1ccccc1S2`, for which the max response in assay [1] was 12.1% (inactive). Also, the parasite growth, % of DMSO control in assay [10] was 47.5%. In assay [11], this compound returned a parasite growth remaining, % of DMSO control (lower = more inhibition) of 85.2%. The parasite growth, % of control (lower = inhibition) in assay [12] is 68.2%. Further, the growth, % of control in assay [13] was found to be 41.6%. In addition, the Potency result in [2], in assay [4], in [5], in [6] and in assay [7] was “inactive” each time. Further, the call in assay [3] was inactive.

With `CCCCc1cc2ccccc2c(OCCN(C)C)n1`, the Potency result in [2], in assay [4], in assay [5] and in assay [7] was “inactive” in each case. In assay [3], the result was inactive.

Consider `CCCCC(CC)COC(=O)c1ccc(N(C)C)cc1` (stereo unspecified), for which the max response is 3.36% (inactive) in assay [1]; 4.36% (inactive) and -3.29% (inactive) in assay [8]. For the same compound, the compound was classed as inactive in [9] and in [3]. Further, the Potency result in assay [2], in assay [4], in assay [5], in [6] and in [7] was “inactive” each time.

`COc1ccc(CN(CCN(C)C)c2ncccn2)cc1`: the max response in assay [1] was -8.37% (inactive). Also, the Potency entry in assay [2], in assay [4], in assay [5] and in assay [7] was “inactive” each time. Further, the compound was called inactive in [3].

With `COc1ccc(C(=O)c2ccccc2)c(O)c1`, the max response in assay [1] is -10.7% (inactive); in [8], -9.22% (inactive) and -8.85% (inactive). Besides, the call in assay [9] and in assay [3] was inactive. The Potency result in assay [2], in [4], in assay [5], in assay [6] and in [7] was “inactive” in each case.

Turning to `CC(=O)O[C@]1(C(C)=O)CC[C@H]2[C@@H]3C=C(C)C4=CC(=O)CC[C@]4(C)[C@H]3CC[C@@]21C`, the max response in [1] is 3.72% (inactive). Moreover, the Potency entry in [2], in assay [4], in [5] and in [7] was “inactive” in each case. Moreover, the outcome in assay [3] was inactive.

For `NS(=O)(=O)Cc1noc2ccccc12`, in assay [1], the max response is -3.32% (inactive). In addition, the parasite growth, % of DMSO control in [10] was found to be 102%. The compound also showed a parasite growth remaining, % of DMSO control (lower = more inhibition) in assay [11] of 99.5%. Further, the parasite growth, % of control (lower = inhibition) in assay [12] stood at 74.3%. The compound also yielded a growth, % of control in assay [13] of 106%. Further, the Potency entry in [2], in assay [4], in [5], in assay [6] and in assay [7] was “inactive” in each case. For the same compound, the outcome in [3] was inactive.

On to `CCCCCCCCCCCCCCC[C@H](O)[C@@H](N)CO`, for which the Potency result in assay [2], in assay [4], in [5] and in assay [7] was “inactive” throughout. In addition, in assay [3], the result was inactive.
